PubChem BioAssay (EPA / NIEHS)
Records with an inconclusive call do not appear. Active and inactive are the calls of the source. How the source made its calls: active means hit-call score of the fitted dose curve at least 0.9, where 1 is the maximum; inconclusive means response in the unintended direction; inactive means score below 0.9.

Biological target: Androgen receptor (Homo sapiens) (UniProt P10275)
Test: ATG_AR_TRANS: Attagene TRANS-FACTORIAL HepG2 Assay for human Androgen Receptor (AR) (AID 2282973)
Conditions: HepG2 Attagene TRANS-FACTORIAL AR reporter transcription
Method in brief: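 Chimeric nuclear receptor–Gal4 activity was assessed in human HepG2 hepatocytes after 24 h chemical dosing. Induced reporter mRNA was detected via labelled RT-PCR fragments on capillary electrophoresis, and gain of signal was analysed against DMSO.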

Sequence of Androgen receptor (Homo sapiens) (P10275 whole entry, looked up): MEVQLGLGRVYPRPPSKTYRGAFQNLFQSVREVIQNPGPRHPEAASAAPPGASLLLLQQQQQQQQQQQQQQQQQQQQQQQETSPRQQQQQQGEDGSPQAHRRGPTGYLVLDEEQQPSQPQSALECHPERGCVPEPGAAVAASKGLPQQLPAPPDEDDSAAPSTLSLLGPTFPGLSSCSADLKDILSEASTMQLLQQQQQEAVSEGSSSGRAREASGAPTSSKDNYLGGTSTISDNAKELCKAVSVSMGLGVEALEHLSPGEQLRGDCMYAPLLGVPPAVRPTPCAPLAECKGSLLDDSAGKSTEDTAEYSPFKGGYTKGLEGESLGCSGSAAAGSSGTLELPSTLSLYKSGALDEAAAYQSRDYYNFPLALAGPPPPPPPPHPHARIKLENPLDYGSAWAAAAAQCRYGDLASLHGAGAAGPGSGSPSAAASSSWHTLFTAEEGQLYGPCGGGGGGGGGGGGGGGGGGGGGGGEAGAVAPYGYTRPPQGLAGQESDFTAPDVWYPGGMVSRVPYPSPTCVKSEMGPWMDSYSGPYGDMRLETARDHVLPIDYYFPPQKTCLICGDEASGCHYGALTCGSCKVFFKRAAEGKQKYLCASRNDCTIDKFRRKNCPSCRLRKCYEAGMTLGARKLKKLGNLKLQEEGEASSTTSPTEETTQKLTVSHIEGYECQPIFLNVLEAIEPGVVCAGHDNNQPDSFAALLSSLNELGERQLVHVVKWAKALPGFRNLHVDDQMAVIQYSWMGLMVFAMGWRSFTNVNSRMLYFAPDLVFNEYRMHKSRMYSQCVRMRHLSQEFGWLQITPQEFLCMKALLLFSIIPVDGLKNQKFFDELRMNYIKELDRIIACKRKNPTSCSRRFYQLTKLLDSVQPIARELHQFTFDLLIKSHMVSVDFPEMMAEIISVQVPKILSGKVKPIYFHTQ

SMILES | outcome
COC(=O)CSc1cc(N=c2sc(=O)n3n2CCCC3)c(F)cc1Cl | inactive
O=C(O)C(F)(F)C(F)(F)C(F)(F)C(F)(F)C(F)(F)C(F)(F)C(F)(F)C(F)(F)Cl | inactive
CSc1ccc(Oc2ccc(S(N)(=O)=O)cc2CN(C)C)cc1C | inactive
CCCOC(=O)c1ccc(C(=O)OCCC)nc1 | inactive
c1ccc2c(c1)c1cccc3ccc4cccc2c4c31 | inactive
O=c1cc(-c2ccccc2)oc2ccccc12 | inactive
N#CSCSc1nc2ccccc2s1 | inactive
CCN(CC)CCOc1ccc(C(=C(Cl)c2ccccc2)c2ccccc2)cc1 | inactive
Cc1nn(C)c(Oc2ccccc2)c1C=NOCc1ccc(C(=O)OC(C)(C)C)cc1 | inactive
OCCCCl | inactive
CCCOc1sc(C(=O)N2CCC(c3cc(CN)ccc3F)CC2)c(C)c1Br | inactive
CN(C)c1ccc(C(=C2C=CC(=[N+](C)C)C=C2)c2ccc(N(C)C)cc2)cc1 | inactive
CC1CCC(C(C)(C)O)CC1 (stereo not given) | inactive
OCCCc1cccnc1 | inactive
O=C(O)Cn1c(=O)n(Cc2ccc(Br)cc2F)c(=O)c2ccc(Cl)cc21 | inactive
COCC(C)OCC(C)O (stereo not given) | inactive
NC(=NCCCCCCN=C(N)/N=C(\N)Nc1ccc(Cl)cc1)/N=C(\N)Nc1ccc(Cl)cc1 | inactive
C=CCCCCCCCCCCCC | inactive
COc1cc(C(=O)NC2CCN(C)CC2)ccc1Nc1ncc2c(n1)N(C1CCCC1)CC(F)(F)C(=O)N2C | inactive
CN(C)C(=O)C1(N2CCCCC2)CCN(CC[C@@]2(c3ccc(Cl)c(Cl)c3)CN(C(=O)c3ccccc3)CCO2)CC1 | inactive
CN(C)c1ccc(N=NS(=O)(=O)O)cc1 | inactive
CCCCCCCCCCCCCC[P+](CCCC)(CCCC)CCCC | inactive
COc1ccc(S(=O)(=O)N2C(=O)[C@@](c3ccccc3OC)(N3C[C@H](O)C[C@H]3C(=O)N(C)C)c3cc(Cl)ccc32)c(OC)c1 | inactive
O=C(Nc1ccc(Cl)cc1)Nc1ccc(Cl)c(Cl)c1 | inactive
Oc1ccc2ccccc2c1 | inactive

SMILES | outcome
O=Cc1ccccc1C=O | inactive
COCCOC[C@H](CC1(C(=O)NC2CCC(C(=O)O)CC2)CCCC1)C(=O)Oc1ccc2c(c1)CCC2 (stereo not given in full) | inactive
CCOC(=O)C1=NN(c2ccc(Cl)cc2Cl)C(C)(C(=O)OCC)C1 (stereo not given) | inactive
CC[C@H](c1ccc(O)cc1)[C@@H](CC)c1ccc(O)cc1 | inactive
Oc1cc2ccccc2c2ccccc12 | inactive
Nc1cccc2c(N)cccc12 | inactive
CCCCCCCCCCCCCCCCOS(=O)(=O)O | inactive
Clc1cc(Cl)c(-c2c(Cl)c(Cl)cc(Cl)c2Cl)cc1Cl | inactive
O=C(O)c1cccc(N(Cc2cccnc2)c2ccc(OC(F)F)c(OC(F)F)c2)c1 | inactive
CCCN(CCC)C(=O)SCC | inactive
CCOc1ccc2c(c1)C(C)=CC(C)(C)N2 | inactive
CCN(Cc1cccnc1)C(=O)c1cccc(Cl)c1[C@]1(C)C(=O)N(Cc2ccc(OC)cc2OC)c2ccc(Cl)cc21 | inactive
CCCN(C1CCN(C(=O)C2CCNCC2)CC1)[C@@H]1CCc2ccc(OC)cc2C1 | inactive
COc1cc(-c2nc(NC(=O)c3cc4cc(C)cc(C)c4n3CC(=O)O)sc2CCC2CCCCC2)c(OC)cc1Cl | inactive
Cc1c2ccccc2c(C)c2c1ccc1ccccc12 | inactive
CCCCCCCCCCCCc1ccccc1S(=O)(=O)O | inactive
O=C(c1ccc(O)cc1O)c1ccc(O)cc1O | inactive
Cc1ccc(-c2cc(C(F)(F)F)nn2-c2ccc(S(N)(=O)=O)cc2)cc1 | inactive
CCCCCCCCN(C)CCCCCCCC | inactive
c1ccc2[nH]c(-c3cscn3)nc2c1 | inactive
N#C[C@@H]1CC(F)(F)CN1C(=O)CNC1CC2CCC(C1)N2c1ncccn1 (stereo not given in full) | inactive
COc1ccc2c(c1)c(CC(=O)O)c(C)n2C(=O)c1ccc(Cl)cc1 | inactive
CCN(CC)C(=S)SSC(=S)N(CC)CC | inactive
O=S1(=O)CC(Cl)(Cl)C(Cl)(Cl)C1 | inactive
OCCC(F)(F)C(F)(F)C(F)(F)C(F)(F)C(F)(F)C(F)(F)C(F)(F)C(F)(F)F | inactive
